# High-throughput results from PubChem BioAssay.
# Most compounds without a hit are left out; they make up all but 6.2% or so of the library.
# KB-V1 MDR tox: kills drug-selected multidrug resistant KB-V1 cells; KB-V1 MDR cells viability, CellTiter-Glo, 72 h; Potency, µM (series often up to 46.1 µM), hits mostly cytotoxic; actives 3.4% (n = 400,000); AID 1347076; also: % is scaled to controls: 0 for no effect and ±100 for the full control effect; nearly all actives have a fitted effect of over 60% in size
#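 Following 72 h at 37 degrees C with compound, KB-V1 cell viability was read by CellTiter-Glo luminescence, medium being phenol-red-free DMEM plus 10% FBS; concentration-response parameters came from normalized, curve-fitted qHTS data.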
# HT1080-NT tox: kills 2HG-producing HT-1080-NT fibrosarcoma cells | Potency, µM (highest dose often 46.1 µM), for inactives: at the highest dose activity, negative = less viability, hits mostly cytotoxic | actives 1.6% (n = 360,000) | HT-1080-NT fibrosarcoma viability, CellTiter-Glo ATP luminescence, 48 h;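 also: NT is the 2HG producing partner of a matched IDH1 knockdown line; 0% = DMSO-treated cells and -100% = media-only wells without cells; nearly all actives have a fitted effect of over 55% in size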
#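 Compounds were tested in concentration-response format on HT-1080-NT cells for 48 hours at 37 degrees C. Cell viability came from CellTiter-Glo luminescence; curves were classified by r2, response magnitude and activity.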
# ATXN viability: viability counter-screen for ATXN expression inhibitors; S2 cells (HEK-293 line with an ATXN2-luciferase reporter) viability, CellTiter-Fluor protease fluorescence, 24 h; Potency, µM (doses to about 56.7 µM), most hits filed as cytotoxic; actives 0.49% (n = 400,000); also: nearly all actives have a fitted effect of over 40% in size
# ATXN2 expr inh: inhibitors of ATXN2 expression. actives 0.72% (n = 360,000). Potency, µM (highest dose often 57 µM), for inactives: at the highest dose activity change, negative = inhibition, usual class: inhibitors. AID 1745845. HEK-293 ATXN2-luciferase reporter, luminescence, 24 h; also: % is scaled to controls: 0 for no effect and ±100 for the full control effect; nearly all actives have a fitted effect of over 55% in size
#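 ATXN2-luciferase reporter cells (luciferase flanked by upstream and downstream ATXN2 gene portions) were treated 24 h at 37 °C with compounds at up to 57 uM. SteadyGlo luminescence gave expression; GF-AFC fluorescence gave viability.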
# HT1080 IDH1KD tx: HT-1080 IDH1 knockdown cell toxicity (counter line) | HT-1080 IDH1 knockdown viability, ATP luminescence, 48 h | Potency, µM (top dose mostly 46.1 µM), without a hit: at the highest dose activity, negative = toxicity, actives largely listed as cytotoxic | actives 2% (n = 360,000) | AID 686971;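 also: 0% = DMSO wells and -100% = cell-free medium wells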
#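 % activity derives from luminescence (CellTiter-Glo), normalised to DMSO and no-cell wells. HT-1080-IDH1KD cells, 750/well, had 48 h compound exposure at 37 °C.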
# KB-3-1 tox: KB-3-1 parental cell cytotoxicity. KB-3-1 viability, CellTiter-Glo ATP luminescence, 72 h. Potency, µM (top dose mostly 46.1 µM), most hits filed as cytotoxic. actives 1.4% (n = 400,000). AID 1347075; also: % is scaled to controls: 0 for no effect and ±100 for the full control effect; nearly all actives have a fitted effect of over 60% in size
#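 KB-3-1 parental drug-naive adenocarcinoma cells in DMEM/10% FBS, incubated 72 h at 37 C with pin-transferred compounds across a concentration series. Viability by CellTiter-Glo luminescence; concentration-response curves fitted after normalization.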
# The depositor's hits bear a star; i = inactive; ? = inconclusive; · = no result shown; ! = repeats disagree; [ ] = remark or other dose. Calls follow the shape of the dose curve; as a rule, active = well fitted curve in the direction sought with a large enough effect; inconclusive = small, poorly fitted or top-dose-only effect, or another doubt; inactive = no such curve, though single readings can be large; an effect the other way counts as inactive or inconclusive. Potency is read from the fitted curve at half-maximal effect.
SMILES,KB-V1 MDR tox,HT1080-NT tox,ATXN viability,ATXN2 expr inh,HT1080 IDH1KD tx,KB-3-1 tox
Cc1ccc(NC(=O)CN2C(=O)CN=C(c3ccccc3)c3ccccc32)c(C)c1,i,·,i,-0.6%,·,i
Cc1cc(N(C)C)ccc1N=Nc1ccc(N)cc1,i,?,?,47.8%,?,i
CCCCCn1c(N)c(C(=O)NCCN2CCOCC2)c2nc3ccccc3nc21,?,16.4µM*,i,-31.6%,18.4µM*,?
Cc1ccc(-n2c(C)cc(/C=N/NC(=O)c3ccc(CN4CCOCC4)cc3)c2C)cc1,16.4µM*,-15.2%,i,-20.2%,?,i
Cc1cc(OCC(=O)N2CCN(CCc3ccccn3)CC2)cc(C)c1Cl,i,·,?,-16.1%,·,i
CCc1ccc(-n2c(=O)c3sc4ccccc4c3n(CC(=O)NC3CCCC3)c2=O)cc1,i,·,?,0.1%,·,i
COc1ccc(CCNCc2ccc(F)cc2)cc1OC,i,-2.3%,i,?,-8.4%,i
CCOC(=O)c1c(C)n(Cc2ccccc2)c2ccc(OCC(O)CNC(C)(C)C)cc12 (stereo not drawn),i,?,·,14.1µM*,16.4µM*,i
CC1=C(O)C(=O)C=C2C1=CC=C1[C@@]2(C)CC[C@@]2(C)[C@@H]3C[C@](C)(C(=O)O)CC[C@]3(C)CC[C@]12C,·,·,·,2.43µM*,·,·
COc1ccc(NC(=O)C2Cc3c(-c4cccc(C(C)=O)c4)ccnc3O2)cc1OC (stereo not drawn),9.2µM*,?,i,?,?,5.17µM*
COC1C(C)OC(OC2CC(C)(O)Cc3cc4c(c(O)c32)C(=O)c2c(O)cc3c(c2C4=O)OC2OC3(C)C(O)C(N(C)C)C2O)C(OC)C1(C)OC (stereo not drawn),i,?,?,?,16.4µM*,0.461µM*
CCCNS(=O)(=O)c1ccc(OCC(=O)N2CCN(Cc3ccc4c(c3)OCO4)CC2)c(C)c1,i,11.6µM*,i,-23.3%,?,i
COc1cccc2c1C(=O)c1c(O)c3c(c(O)c1C2=O)C[C@@](O)(C(=O)CO)CC3OC1CC(N2CCOC(OC)C2)C(O)C(C)O1 (stereo partly drawn),·,·,44.7µM*,28.2µM*,·,·
CC(=O)[C@@]1(O)CC[C@H]2[C@@H]3CCC4=CC(=O)CC[C@]4(C)C3(F)[C@@H](O)C[C@@]21C (stereo partly drawn),·,·,i,·,·,·
COc1ccc(C)cc1NC(=O)c1cccn(Cc2cccc([N+](=O)[O-])c2)c1=O,i,·,i,-1.4%,·,i
CC(C)Nc1nc(NC(C)C)nc(N(C#N)CCOc2ccc(Cl)cc2Cl)n1,?,?,i,?,?,i
O=C1NCCOC(=O)[C@@H](Cc2ccc(F)cc2)CC/C=C/C[C@H]1CC(=O)N(CCO)Cc1ccccc1,i,4.0%,i,-14.8%,4.2%,i
CC(=O)NCC(N)C(=O)c1ccc(Cl)c(Cl)c1 (stereo not drawn),·,?,·,·,-12.5%,·
Clc1ccc(COC(Cn2ccnc2)c2ccc(Cl)cc2Cl)c(Cl)c1 (stereo not drawn),?,23.1µM*,?,?,?,i
CC(C)n1c(O)c(C2c3cc(Cl)ccc3Oc3[nH]c(=O)n(C(C)C)c(=O)c32)c(=O)[nH]c1=O (stereo not drawn),7.31µM*,5.17µM*,11.2µM*,3.98µM*,2.31µM*,8.2µM*
Cc1ccc(/C=C2\C(=O)NC(=S)N(c3ccccc3F)C2=O)s1,i,?,?,31.6µM*,?,?
COc1cc(=O)n2c(c1C(=O)N(C)Cc1nonc1C)CCN(C(=O)C1C(C)(C)C1(C)C)CC2,·,·,i,·,·,·
CC1N(C)c2cc(NC(=O)c3ccco3)c(P(=O)(Nc3ccc([N+](=O)[O-])cc3)N3CCOCC3)cc2C1(C)C (stereo not drawn),i,?,i,-24.0%,10.3µM*,?
Cn1nc(-c2ccc(C(=O)Nc3ccc(OC(F)(F)F)cc3)cc2)c2ccccc2c1=O,i,·,?,-32.9%,·,?
COC(=O)C1=C(C(=O)OC)C2c3ccccc3C1c1ccccc12,14.6µM*,8.7%,i,7.2%,8.6%,i
SMILES,KB-V1 MDR tox,HT1080-NT tox,ATXN viability,ATXN2 expr inh,HT1080 IDH1KD tx,KB-3-1 tox
O=C(CCCOc1ccc(Cl)cc1Cl)Nc1cc(S(=O)(=O)N2CCOCC2)ccc1N1CCOCC1,6.51µM*,-13.5%,?,-21.5%,-3.2%,i
C=CCn1c(O)c(/C=C2/C=CC=N2)c(=O)[nH]c1=O,?,?,?,·,?,i
Cc1nn(C)cc1/C=C1/CC2C3CC=C4CC(O)CCC4(C)C3CCC2(C)C1=O (stereo not drawn),18.4µM*,-8.8%,i,-6.3%,-0.5%,i
O=C1NCN(c2ccccc2)C12CCN(C(CCc1ccccc1)c1nnnn1C1CCCCC1)CC2 (stereo not drawn),?,?,?,?,25.9µM*,?
O=C(O)C1=CC2c3ccccc3C1c1ccccc12,i,0.7%,i,-9.9%,7.9%,i
COc1ccc(-n2c(-c3ccc(C)cc3)nc3ccccc3c2=O)cc1,i,-0.1%,i,22.0%,-1.0%,i
CC(=O)[C@H]1CC[C@H]2[C@@H]3CCC4=CC(=O)CC[C@]4(C)[C@H]3CC[C@]12C,5.8µM*!,?,?,?,?,13µM*!
CC(=O)O[C@@]12CO[C@@H]1C[C@H](O)[C@@]1(C)C(=O)[C@H](O)C3=C(C)[C@@H](O)C[C@@](O)([C@@H](OC(=O)c4ccccc4)C12)C3(C)C (stereo partly drawn),i,?,i,-4.9%,?,11.6µM*
CNC(C)Cc1ccc2c(c1)OCO2 (stereo not drawn),·,·,i,-4.1%[116 µM],·,·
Oc1ccc(-c2csc(-c3ccccc3)n2)cc1O,14.6µM*,11.2µM*,i,24.8%,10µM*,?
Cc1ccc(N/N=C/c2c(O)n(-c3ccccc3)c(=O)[nH]c2=O)cc1,i,?,i,-12.2%,2.91µM*,i
COc1cc(NC(=O)c2cccc3c(-c4cccnc4)coc23)cc(OC)c1OC,7.31µM*,?,?,11.2µM*,-13.9%,?
